A short description of assay [1]: Viability qHTS for spleen associated tyrosine kinase inhibitor (SYKi) naive MV4-11 cells (AID 1963823). Also: nearly all actives have a fitted effect of over 40% in size. The method, boiled down: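 qHTS, SYK inhibitor-naive MV4-11; 500 cells/well; 72 hr compound exposure, 37 C; CellTiter-Glo added, 10 min RT; luminescence read.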
(In general: qHTS replaces the single test concentration by a dilution series.)

Assay [2] in a line: Viability qHTS for spleen associated tyrosine kinase inhibitor (SYKi) drug resistant MV4-11 cells (AID 1963824). Also: nearly all actives have a fitted effect of over 35% in size. Put shortly:
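SYK-inhibitor-resistant MV4-11 AML cells were seeded at 500 per well onto compound and cultured 72 hours (37 °C, 5% CO2). CellTiter-Glo was then added, and after 10 min at room temperature, luminescence gave viability.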

Assay [3] in a line: Cellular viability qHTS for adrenocortical cancer (ACC) cell line SW-13 (AID 1963989). Also: nearly all actives have a fitted effect of over 65% in size.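 As to activity (max response): cells grown in serum-free medium with ITS supplement; % is scaled to controls: 0 for no effect and ±100 for the full control effect.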 The note with it: SW-13 ACC cells viability, CellTiter-Glo, 48 h; activity (max response): hits give low values. Put shortly: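 Viability was read as CellTiter-Glo luminescence after 48 h compound treatment (up to 46 uM final) of SW-13 cells grown serum-free; titration curves were fit with a four-parameter logistic model to give IC50 and efficacy.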

Assay [4] in a line: Cellular viability qHTS for adrenocortical cancer (ACC) cell line NCI-H295R (AID 1963990). Also: nearly all actives have a fitted effect of over 60% in size. Put shortly: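 CellTiter-Glo ATP luminescence, read 48 h after compound addition, measured viability of NCI-H295R adrenocortical cells grown serum-free with ITS. Final concentrations spanned up to 46 uM. Data normalized to DMSO and doxorubicin, fitted for IC50 and maximal response.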

Molecules are shown by their SMILES. Several values for one entry are separate records, joined by “and”; a condition that tells them apart may be missing. Equal entries are not always repeated. Records with an inconclusive call do not appear. Activity calls are given as the source filed them. Calls follow the shape of the dose curve; as a rule, active = well fitted curve in the direction sought with a large enough effect; inconclusive = small, poorly fitted or top-dose-only effect, or another doubt; inactive = no such curve, though single readings can be large; an effect the other way counts as inactive or inconclusive.
Potency is read from the fitted curve at half-maximal effect.

Regarding `CN(C)c1cc(NC(=O)CNC(C)(C)C)c(O)c2c1C[C@H]1C[C@H]3[C@H](N(C)C)C(=O)C(C(N)=O)=C(O)[C@]3(O)C(=O)C1=C2O`, the Potency entry in assay [1], in assay [2] and in assay [4] was “inactive” in each case. The activity (max response) in assay [3] was -8.31% (inactive).

On to `COc1cccc(Nc2ncnn3ccc(CN4CC[C@@H](N)[C@H](O)C4)c23)c1`, for which the values for the Potency in assay [1], in assay [2] and in assay [3] were 0.0411 µM (active), 0.184 µM (active) and 0.316 µM (active), respectively. The Potency entry in assay [4] was “inactive”.

For `CCCCC1(COC(=O)CCC(=O)O)C(=O)N(c2ccccc2)N(c2ccccc2)C1=O`, the Potency entry in assay [1], in assay [2] and in assay [4] was “inactive” in each case. In assay [3], the activity (max response) was 6.69% (inactive).

Regarding `CCCCC(=O)OCC(=O)[C@]1(O)Cc2c(O)c3c(c(O)c2[C@@H](O[C@H]2C[C@H](NC(=O)C(F)(F)F)[C@H](O)[C@H](C)O2)C1)C(=O)c1c(OC)cccc1C3=O`, the Potency was 0.148 µM (active) in assay [1], 0.209 µM (active) in assay [2], 2.82 µM (active) in assay [3] and 3.55 µM (active) in assay [4].

With `COc1cc(N2CCC(N)CC2)ccc1Nc1ncc(Cl)c(-c2c[nH]c3ccccc23)n1`, the Potency in assay [1] was 0.0166 µM (active); in assay [2] it was 18.4 nM (active) and 37.2 nM (active); in assay [3], 3.16 µM (active); in assay [4], 0.447 µM (active).

On to `Cc1c(O)cccc1C(=O)NC(CSc1ccccc1)C(O)CN1CC2CCCCC2CC1C(=O)NC(C)(C)C` (stereo not given), for which the Potency in assay [1] is 16.6 µM (active); in assay [2] it was 11.8 µM (active); in assay [3], 28.2 µM (active); in assay [4], 17.8 µM (active).

`CC(=O)NC(CS)C(=O)O` (stereo not given): the Potency result in assay [1], in assay [2] and in assay [4] was “inactive” each time. In assay [3], the activity (max response) was -2.17% (inactive).

For the compound `O=C(O)Cc1ccccc1Oc1ccc(Cl)cc1Cl`, the Potency entry in assay [1], in assay [2] and in assay [4] was “inactive” throughout. For the same compound, the activity (max response) in assay [3] is 4.63% (inactive).

Turning to `C=CC(=O)Nc1cccc(Nc2nc(Nc3ccc(NC4CN(CCF)C4)cc3OC)ncc2C(F)(F)F)c1`, the Potency is 1.3 µM (active) and 662 nM (active) in assay [1]; 1.3 µM (active) and 1.48 µM (active) in assay [2]; 2.51 µM (active) in assay [3]; 8.91 µM (active) in assay [4].

As for `Cn1cc(-c2cc(Oc3cc(F)c(NC(=O)C4(C(=O)Nc5ccccc5)CC4)cc3F)ccn2)cn1`, the Potency in assay [1] was 0.103 µM (active); in assay [2], 0.461 µM (active); in assay [3], 25.1 µM (active); in assay [4], 28.2 µM (active).

In the case of `CC(Cc1ccccc1)(NC(=O)CN)c1ccccc1` (stereo not given), the Potency result in assay [1], in assay [2] and in assay [4] was “inactive” throughout. Besides, in assay [3], the activity (max response) is 8.44% (inactive).

For the compound `C/C=C/C/C=C/CCC(=O)[C@H]1O[C@H]1C(N)=O`, the Potency in assay [1] was 8.33 µM (active); in assay [2], 6.61 µM (active); in assay [3], 25.1 µM (active); in assay [4], 20 µM (active).

`COc1ccc(Cc2cnc(N)nc2N)cc1OC`: the Potency result in assay [1], in assay [2] and in assay [4] was “inactive” in each case. Further, the activity (max response) in assay [3] was 8.41% (inactive).

Take `CN[C@@H]1[C@H](O)[C@H](NC)[C@H]2O[C@@]3(O)C(=O)C[C@@H](C)O[C@H]3O[C@@H]2[C@H]1O`: the Potency entry in assay [1], in assay [2] and in assay [4] was “inactive” throughout. The activity (max response) in assay [3] is 16.5% (inactive).

Consider `COc1cc(C(N)=O)ccc1NC(=O)[C@@H]1N[C@@H](CC(C)(C)C)[C@@]2(C(=O)Nc3cc(Cl)ccc32)[C@H]1c1cccc(Cl)c1F`, for which the Potency in assay [1] was 5.9 µM (active); in assay [2], 4.68 µM (active); in assay [3], 15.8 µM (active); in assay [4] it was 11.2 µM (active).

As to `CN(C)CCn1nnnc1SCC1=C(C(=O)O)N2C(=O)[C@@H](NC(=O)Cc3csc(N)n3)[C@H]2SC1`, the Potency entry in assay [1], in assay [2] and in assay [4] was “inactive” each time. In addition, the activity (max response) in assay [3] was 8.48% (inactive).

As to `COc1ccc(N2C(=O)N(c3c(C)cccc3Cl)Cc3cnc(Nc4ccc(C5CCN(C)CC5)cc4OC)nc32)nc1`, the Potency in assay [1] was 0.934 µM (active); in assay [2], 1.48 µM (active); in assay [3], 2.24 µM (active); in assay [4], 17.8 µM (active).

As to `O=C(Nc1ccnc(NC(=O)C2CC2)c1)c1c(Cl)cccc1Cl`, the Potency is 5.17 µM (active) in assay [1], 4.68 µM (active) in assay [2], 15.8 µM (active) in assay [3] and 11.2 µM (active) in assay [4].

Consider `CNc1c2c(nn1C)CCCC2`, for which the Potency entry in assay [1], in assay [2] and in assay [4] was “inactive” throughout. Also, in assay [3], the activity (max response) is -0.416% (inactive).

`CC(C)N(CCC(=O)c1ccc2ccccc2c1)Cc1ccccc1`: the Potency is 2.35 µM (active) in assay [1]; 2.95 µM (active) and 1.84 µM (active) in assay [2]; 14.1 µM (active) in assay [4]. For the same compound, in assay [3], the activity (max response) is -18.6% (inactive).

For the compound `CN(C)CCCSc1ccccc1NC(=O)/C=C/c1ccccc1`, the Potency result in assay [1], in assay [2] and in assay [4] was “inactive” throughout. Besides, the activity (max response) in assay [3] was 8.03% (inactive).

As for `COc1cc(N2CCN(C)CC2)ccc1Nc1nccc(-c2cn(C)c3cnccc23)n1`, the Potency in assay [1] is 116 nM (active) and 209 nM (active); in assay [2], 517 nM (active) and 590 nM (active); in assay [4], 25.1 µM (active). Also, in assay [3], the activity (max response) was -3.47% (inactive).

Take `CC(C)CNc1ccnc(NCc2csc(-c3ccccc3)n2)n1`: the Potency in assay [1] is 1.66 µM (active); in assay [2], 1.16 µM (active); in assay [3], 11.2 µM (active); in assay [4] it was 11.2 µM (active).

Take `CC1(C)S[C@@H]2[C@H](NC(=O)Cc3ccccc3)C(=O)N2[C@H]1C(=O)O` (tested in a mixture with another compound): the Potency result in assay [1], in assay [2] and in assay [4] was “inactive” each time. The activity (max response) in assay [3] was 7.44% (inactive).

Regarding `O=C1Nc2ccc(Cl)cc2[C@@](C#CC2CC2)(C(F)(F)F)O1`, the Potency in assay [1] was 16.6 µM (active) and 5.17 µM (active); in assay [2] it was 13.2 µM (active) and 5.8 µM (active); in assay [3], 18.4 µM (active) and 25.1 µM (active); in assay [4], 22.4 µM (active).

For the origin of these results see PubChem BioAssay (NCATS).
